Data reported in the supplement of paper PMC6555819.

Legend:
Assay in all cases: PBM binding z-score (relative to random genomic background probes); higher = stronger binding; sequences stand for … in GC…GCGATTGACAGCGTAGAATGAAGG
[1] = system: FXR:RXRa (NR concentration 270 nM, RXRa partner concentration 90 nM)
Summary of the method: (§1)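 Regression normalization was applied to scanned fluorescence from custom Agilent 4×180K protein-binding microarrays. Before scanning, arrays were incubated 1 h with ligand-free nuclear receptor dimers, and binding was detected with antibodies against each partner (one per run). Binding z-scores use the random background probes as reference.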

[2] = system: LXRa:RXRa (NR concentration 270 nM, RXRa partner concentration 90 nM)
Summary of the method: as §1

[3] = system: LXRa homodimer (NR concentration 270 nM)
Summary of the method: as §1

[4] = system: LXRb:RXRa (NR concentration 270 nM, RXRa partner concentration 90 nM)
Summary of the method: as §1

[5] = system: LXRb homodimer (NR concentration 270 nM)
Summary of the method: as §1

[6] = system: PPARa:RXRa (NR concentration 270 nM, RXRa partner concentration 90 nM)
Summary of the method: as §1

[7] = system: PPARg:RXRa (NR concentration 180 nM, RXRa partner concentration 90 nM)
Summary of the method: as §1

[8] = system: PPARg:RXRa 270nM:90nM, anti-RXR (NR concentration 270 nM, RXRa partner concentration 90 nM)
Summary of the method: as §1

[9] = system: PPARg:RXRa 30nM:10nM, anti-RXR (NR concentration 30 nM, RXRa partner concentration 10 nM)
Summary of the method: as §1

[10] = system: PPARg:RXRa 90nM:30nM, anti-RXR (NR concentration 90 nM, RXRa partner concentration 30 nM)
Summary of the method: as §1

[11] = system: PPARg:RXRa DBDmut IVT, anti-RXR (DBD mutation: RXRa K156A/R161A, NR concentration 270 nM, RXRa partner concentration 90 nM)
Summary of the method: as §1

[12] = system: PPARg:RXRa IVT, anti-PPARg (NR concentration 270 nM, RXRa partner concentration 90 nM)
Summary of the method: as §1

[13] = system: PPARg DBDmut:RXRa IVT, anti-PPARg (DBD mutation: PPARg1 K132A/R137A, NR concentration 270 nM, RXRa partner concentration 90 nM)
Summary of the method: as §1

[14] = system: PPARg DBDmut IVT, anti-PPARg (DBD mutation: PPARg1 K132A/R137A, NR concentration 270 nM)
Summary of the method: as §1

[15] = system: PPARg homodimer (NR concentration 180 nM)
Summary of the method: as §1

[16] = system: PXR:RXRa (NR concentration 270 nM, RXRa partner concentration 90 nM)
Summary of the method: as §1

[17] = system: PXR homodimer (NR concentration 270 nM)
Summary of the method: as §1

[18] = system: RARa:RXR (NR concentration 270 nM, RXRa partner concentration 90 nM)
Summary of the method: as §1

[19] = system: RARa homodimer (NR concentration 270 nM)
Summary of the method: as §1

[20] = system: RARb:RXRa (NR concentration 270 nM, RXRa partner concentration 90 nM)
Summary of the method: as §1

Row | Sequence | PBM binding z-score [1] | PBM binding z-score [2] | PBM binding z-score [3] | PBM binding z-score [4] | PBM binding z-score [5] | PBM binding z-score [6] | PBM binding z-score [7] | PBM binding z-score [8] | PBM binding z-score [9] | PBM binding z-score [10] | PBM binding z-score [11] | PBM binding z-score [12] | PBM binding z-score [13] | PBM binding z-score [14] | PBM binding z-score [15] | PBM binding z-score [16] | PBM binding z-score [17] | PBM binding z-score [18] | PBM binding z-score [19] | PBM binding z-score [20]
1 | TCTAGTTGGTCAAAGGTCACATACTCGAAATGCG | 5.54 | 5.66 | 3.58 | 5.2 | 2.28 | 6.24 | 10.8 | 9.78 | 9.93 | 11.1 | 3.45 | 6.25 | 1.46 | 1.64 | 5.02 | 5.59 | 1.83 | 7.12 | 3.51 | 4.83
2 | CGTAGTTGGTCAGGAGGTCACACACCGGATATGA | 3.37 | 3.49 | 2.03 | 3.36 | 0.65 | 4.17 | 2.96 | 4.01 | 1.36 | 3.36 | 1.51 | 3.49 | 0.964 | 0.266 | 4.08 | 4.4 | 1.55 | 4.87 | 1.81 | 3.54
3 | ATCGAAAGGTCGACGAGGTAAGTATACACCGTTT | 4.59 | 3.11 | -0.055 | 2.62 | 0.428 | 4.09 | 2.6 | 3 | 1 | 2.11 | 0.556 | 1.6 | 0.911 | 0.688 | 1.42 | 2.3 | 0.185 | 3.12 | 0.419 | 3.66
4 | ATCTCTAGGTAAAGATAGTCCAGTGAATGCAAAT | 0.226 | 0.368 | -0.00685 | -0.0224 | 0.398 | -0.051 | 0.458 | 0.219 | 0.157 | 0.0539 | 2.01 | 1.66 | 1.44 | 0.736 | 0.414 | -0.159 | 0.523 | -0.259 | 0.93 | -0.257
5 | CGAACGAGAGCATGAGTTGATAGCAAATGCCGAT | -0.453 | -0.53 | -0.103 | -0.828 | -0.953 | -0.357 | 0.777 | 0.133 | -0.214 | -0.282 | -0.221 | -0.445 | 0.0684 | -0.174 | -0.221 | -0.273 | -0.148 | -0.442 | -0.33 | -0.53
6 | CCTTACGGGTCAATCCAGGTTATAGCATCGGAGT | 5.24 | 6.46 | 0.547 | 4.05 | 0.285 | 4.76 | 3.53 | 3.75 | 1.26 | 2.54 | 3.11 | 3.6 | 0.439 | -0.233 | 1.18 | 5.42 | 0.705 | 3.74 | 0.489 | 3.44
